Sampled rows, rich in hits. Any-hit rate of the full collection: about 2.5%.
ULK1 primary: ULK1 kinase inhibitors, primary screen, biochemical, AlphaScreen | AlphaScreen Atg13 phosphorylation by ULK1, luminescence | inhibition, % at 5.96 µM | 30,000 tested, 1.9% active | AID 1259251, 2017; in the data active = inhibition above about 43%;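 also: 0% = median of compound wells and 100% = no enzyme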
Target sequence (O75385 whole entry, looked up): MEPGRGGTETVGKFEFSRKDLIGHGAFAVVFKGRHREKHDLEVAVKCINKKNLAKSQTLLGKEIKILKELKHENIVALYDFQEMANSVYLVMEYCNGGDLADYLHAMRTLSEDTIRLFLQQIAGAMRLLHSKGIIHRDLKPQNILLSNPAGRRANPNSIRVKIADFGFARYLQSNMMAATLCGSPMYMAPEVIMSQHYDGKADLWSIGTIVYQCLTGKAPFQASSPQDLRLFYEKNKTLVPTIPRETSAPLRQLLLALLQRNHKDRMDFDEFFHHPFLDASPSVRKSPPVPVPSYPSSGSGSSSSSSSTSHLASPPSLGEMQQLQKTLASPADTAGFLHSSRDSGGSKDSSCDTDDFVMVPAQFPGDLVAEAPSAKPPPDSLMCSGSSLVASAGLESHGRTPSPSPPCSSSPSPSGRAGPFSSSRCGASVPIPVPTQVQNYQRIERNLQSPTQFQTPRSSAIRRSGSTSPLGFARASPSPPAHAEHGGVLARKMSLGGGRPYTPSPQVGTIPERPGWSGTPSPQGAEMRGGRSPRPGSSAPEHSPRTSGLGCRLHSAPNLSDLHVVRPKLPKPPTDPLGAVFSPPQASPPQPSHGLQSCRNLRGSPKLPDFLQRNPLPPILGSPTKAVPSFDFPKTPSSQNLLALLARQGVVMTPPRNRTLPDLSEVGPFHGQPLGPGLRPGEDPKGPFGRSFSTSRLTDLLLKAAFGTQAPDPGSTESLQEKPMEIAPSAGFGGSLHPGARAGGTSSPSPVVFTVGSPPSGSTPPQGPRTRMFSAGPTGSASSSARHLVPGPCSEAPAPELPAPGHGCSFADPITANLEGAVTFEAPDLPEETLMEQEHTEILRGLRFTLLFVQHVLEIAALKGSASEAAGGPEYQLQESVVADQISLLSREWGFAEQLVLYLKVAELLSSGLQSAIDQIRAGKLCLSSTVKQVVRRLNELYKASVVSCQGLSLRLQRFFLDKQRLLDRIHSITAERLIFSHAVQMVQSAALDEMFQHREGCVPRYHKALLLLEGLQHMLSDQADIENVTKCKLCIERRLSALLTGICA
ASK1 primary: ASK1 kinase inhibitors, primary screen, biochemical, AlphaScreen. Mitogen-activated protein kinase kinase kinase 5 (Homo sapiens), Q99683. AlphaScreen MKK6 phosphorylation by ASK1, luminescence. inhibition, % at 7.44 µM. 22,000 tested, 0.99% active; in the data active = inhibition above about 35%;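 also: 0% = median of compound wells and 100% = no enzyme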
TruHits interf: AlphaScreen signal interference by compounds, dose response, artefact control for ASK1 inhibitor project, biochemical, TruHits beads; shares compounds with ASK1 primary; signal interference counterscreen; IC50, µM; 220 tested, 20% active; AID 1159604, 2016;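 active = IC50 of 10 µM or lower in the counterscreen; inactive = IC50 above 10 µM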;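 also: loss of AlphaScreen light from TruHits beads alone with no ASK1 enzyme present; potency of signal reduction so a low IC50 flags an assay artifact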
* = called active by the depositor; i = inactive; · = not tested or not shown; ! = a repeat was not active.

SMILES | ULK1 primary | ASK1 primary | TruHits interf
Cc1ncn(-c2ccc(Nc3nccc(-c4cc(F)cc(-c5ccnn5C)c4)n3)cc2)n1 | 15 | 19 | ·
CC(C)n1cnc2c(Nc3ccccc3)nc(Nc3ccc(N4CCOCC4)cc3)nc21 | 31 | 47* | >20
c1cnn(Cc2ccc(Nc3nccc(-c4cncc(N5CCOCC5)c4)n3)cc2)c1 | 30 | -4 | ·
CC(=O)Nc1ccc(NC(=O)c2cccc(Nc3ccc(N4CCOCC4)cc3)n2)cc1 | 42 | -10 | ·
Cc1noc(C)c1-c1nc(NCc2cccc(C(F)(F)F)c2)c2ncn(-c3ccsc3)c2n1 | 3 | -6 | ·
COc1cc2nc(Nc3ccc(N4CCOCC4)cc3)nc(NCc3ccccc3)c2cc1OC | -7 | 41* | i
COc1cc2nc(Oc3ccccc3)nc(Nc3ccc(N4CCOCC4)cc3)c2cc1OC | -15 | 2 | ·
NC(=O)c1ccc(-c2nc(NCc3cccc(C(F)(F)F)c3)c3ncn(-c4ccccc4)c3n2)cc1 | -13 | 39* | >18
CCOC(=O)N1CCN(c2ncc(-c3cc4ccccc4s3)cn2)CC1 | 1 | · | ·
COc1cc2nc(Nc3ccccc3)nc(Nc3ccc(N4CCOCC4)cc3)c2cc1OC | -12 | 48* | 9.5*
CC(C)N(CCNc1cc(Nc2ccncn2)nc(N)n1)C(C)C | 3 | -9 | ·
COc1cc([N+](=O)[O-])cc(/C=N/NC(=O)COc2ccc(C)c(C)c2)c1O | 9 | · | ·
CCCNc1cc(C)nc(N2CCC(N3CCOCC3)CC2)n1 | -3 | 1 | ·
COc1cc2nc(NC3CCN(Cc4ccccc4)CC3)nc(Nc3ccc(N4CCOCC4)cc3)c2cc1OC | 14 | 39* | 8.3*
O=C1C(=O)c2ncccc2-c2cccnc21 | 38 | · | ·
COc1nc(Nc2ccccn2)nc(NC2CC2)n1 | -11 | 7 | ·
Cc1cccc(CC(=O)Nc2cnn(-c3cccc(C(=O)Nc4ccnc(C)c4)c3)c2)c1 | -12 | 3 | ·
COC(CNc1nccc(Nc2ccncn2)n1)c1cccs1 (centres undefined) | 4 | -4 | ·
CCN(CC)C(=O)C1CCCN(c2ncc(C)c(NCCCN3CCCC3=O)n2)C1 (centres undefined) | 10 | -6 | ·
CC(C)(C)NC(=O)c1cccc(Oc2ncc(Cl)cn2)c1 | 5 | · | ·
COc1nc(NCc2cccnc2)nc(-c2ccc(C(=O)N3CCN(C)CC3)cc2)n1 | 15 | 6 | ·
Cc1ncn(-c2ccc(Nc3ncc4cccc(-c5cccnc5)c4n3)cc2)n1 | 10 | 9 | ·
O=C(NCCCN1CCCC1=O)c1cnc(N2CCOCC2)s1 | 1 | -11 | ·
NC(=O)c1ccccc1Nc1cc(NC(=O)Cc2ccc(F)cc2)ncc1F | -4 | -17 | ·
Cc1nc(C)n(-c2ccc(Nc3nccc(-c4cc(F)cc(-c5ncco5)c4)n3)cc2)n1 | 13 | 38* | >19
SMILES | ULK1 primary | ASK1 primary | TruHits interf
O=C(Nc1ccc(-c2ncnc3[nH]ccc23)cc1)C1COc2ccccc2O1 (centres undefined) | 41 | 38* | >19
CN1CCN(C(=O)c2ccc(-c3cc(C(=O)NCc4nc5ccccc5[nH]4)ccn3)cc2)CC1 | 27 | -4 | ·
O=C(COc1cccc2ccc(N3CCOCC3)nc12)Nc1cccc(Cl)c1 | -22 | · | ·
Cc1[nH]ncc1-c1ccc2nc(NC(=O)C3COc4ccc(F)cc4C3)sc2c1 (centres undefined) | 14 | 39* | >19
Fc1ccc(Nc2nccc(-c3cncc(N4CCOCC4)c3)n2)cc1 | 17 | 22 | ·
COc1cc(NC(=O)c2ccnc(-c3ccc(N4CCN(C)CC4)cc3)c2)cc(OC)c1OC | 5 | 11 | ·
CCN(CC)CCOc1cccc2c1CC(c1nc3ccc(-c4ccnc(N)n4)cc3[nH]1)CO2 (centres undefined) | 2 | 7 | ·
Cc1cc(Nc2ccc(Oc3ccccc3)cc2)nc(-c2ccccc2)n1 | -17 | -5 | ·
CCCNc1nc(NCC)nc2c1ncn2CCN1CCCC1=O | -7 | -4 | ·
CCNc1nc(Nc2ccc3c(c2)OCO3)c2cc(OC)c(OC)cc2n1 | -1 | 13 | ·
c1cnc2ccc(Nc3nc(Nc4ccc(N5CCOCC5)cc4)c4[nH]cnc4n3)cc2c1 | -12 | 41* | >20
NC(=O)c1ccc2nc(N3CCc4ccccc4C3)sc2c1 | -1 | 8 | ·
COc1cc(-c2cn[nH]c2)cc2c(=O)[nH]c(C3COc4ccc(C)cc4C3)nc12 (centres undefined) | 5 | 40* | >19
N[C@@H](Cc1ccc(Br)cc1)C(=O)N1CCC(c2nc(-c3ccncc3)no2)C1 (some centres undefined) | 3 | -5 | ·
O=C([C@H](O)c1ccccc1Cl)N1CCN(c2ccc3[nH]ncc3c2)CC1 | -3 | 5 | ·
c1ccc(Nc2nc(Nc3ccc(N4CCOCC4)cc3)c3[nH]cnc3n2)nc1 | 7 | 8 | ·
CC(=O)c1cccc(-c2nc(NCc3ccccc3)c3ncn(Cc4ccc(C(F)(F)F)cc4)c3n2)c1 | -5 | 46* | >19
CCOc1cc(/C=N/N2C(=O)C3C(C2=O)C2C=CC3C23CC3)ccc1O (centres undefined) | 5 | · | ·
COc1cc2nc(Nc3nccc4ccccc34)nc(Nc3ccc(N4CCOCC4)cc3)c2cc1OC | 10 | 36* | i
Cc1cccc(CNC(=O)Nc2ccc(-c3cn[nH]c3)cc2)c1 | 8 | 2 | ·
CCCNc1ccnc(Oc2ccccc2)n1 | -9 | -18 | ·
COc1cc2nc(Nc3ccc(N4CCOCC4)cc3)nc(Nc3ccccc3)c2cc1OC | -11 | 56* | 8.5*
CC(C)n1cnc2c(Nc3ccc(N4CCOCC4)cc3)nc(N3CCN(c4ccccn4)CC3)nc21 | 35 | 36* | i
CCN(CC)c1nc(NCCc2ccc(OC)cc2)nc(Nc2ccc3ncccc3c2)n1 | -23 | 5 | ·
c1cc(-c2ccnc(Nc3ccc(N4CCOCC4)cc3)n2)cc(-c2nn[nH]n2)c1 | 3 | 19 | ·
SMILES | ULK1 primary | ASK1 primary | TruHits interf
COc1cc2nc(Nc3ccc(N4CCOCC4)cc3)nc(NCc3cccc(C(F)(F)F)c3)c2cc1OC | -15 | 52*! | 6.2*
O=C(Nc1cnn(-c2cccc(C(=O)Nc3ccc4[nH]ncc4c3)c2)c1)Nc1ccccc1Cl | 13 | -2 | ·
COc1cc2nc(Nc3cc(OC)c(OC)c(OC)c3)nc(Nc3ccc(N4CCOCC4)cc3)c2cc1OC | -20 | 48* | 7.2*
Cn1cc(-c2ccc3cnc(Nc4ccc(-c5ccc(N6CCOCC6)nc5)cc4)nc3c2Cl)cn1 | 43* | 38* | >19
Cc1nc(C)n(-c2ccc(Nc3nccc(-c4cc(F)cc(-c5cn[nH]c5C)c4)n3)cc2)n1 | 0 | 36* | >19
CCCNc1nc(Nc2nc3ccccc3n2C)nc2nc[nH]c12 | -2 | 6 | ·
c1ccc(CN2CCC(Nc3nc(Nc4ccc(N5CCOCC5)cc4)nc4c3ncn4-c3ccsc3)CC2)cc1 | 11 | 43* | 9.3*

Screens deposited in PubChem BioAssay by The Scripps Research Institute Molecular Screening Center.
